From PubChem BioAssay (NCATS)
Values without a mark were called inactive. Inconclusive results are not listed. A call without a number means that no potency is given here. The source made the active and inactive calls. Unless noted, the call rests on the fitted dose curve; in most records, active means well fitted curve in the direction sought with a large enough effect; inconclusive means small, poorly fitted or top-dose-only effect, or another doubt; inactive means no such curve, though single readings can be large; an effect the other way counts as inactive or inconclusive.

Experiments:
[1] = P-glycoprotein substrates identified in KB-8-5-11 adenocarcinoma cell line, qHTS therapeutic library screen (AID 1346987); further: nearly all actives have a fitted effect of over 65% in size; further: potency means the concentration at half of the fitted maximal effect
Method in brief: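 Steps: plate 500 KB-8-5-11 cells/well in DMEM + 10% FCS (colchicine removed); pin compounds in dose-response; incubate 72 h, 37 degree C, 5% CO2; add CellTiter-Glo, 5 min; read luminescence.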

[2] = qHTS assay for small molecule agonists of the antioxidant response element (ARE) signaling pathway (AID 651741; active means well fitted activation curve with a large enough effect in the signal ratio; the % refers to the signal ratio; further: potency means the concentration at half of the fitted maximal effect); settings: HepG2 ARE-bla reporter, beta-lactamase FRET ratio, 16 h
Method in brief: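 CellSensor ARE-bla HepG2 cells (2,000/well) carrying ARE-driven beta-lactamase, exposed 16 h at 37 C. LiveBLAzer B/G FRET substrate added for 2 h at room temperature; fluorescence intensity read.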

[3] = qHTS assay for small molecule activators of the p53 signaling pathway (AID 651743; active means well fitted activation curve with a large enough effect in the signal ratio, not every such curve was filed as active; the % refers to the signal ratio; further: series mostly up to about 92 µM); settings: HCT-116 p53RE-bla, beta-lactamase FRET ratio, 16 h; hits give high values
Method in brief: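 p53RE-bla HCT-116 cells carrying a beta-lactamase reporter under p53 response elements were exposed to compounds for 16 hours at 37 C. Reporter activity read as fluorescence after 2 hours at room temperature with LiveBLAzer B/G FRET substrate.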

[4] = qHTS assay for small molecule activators of the nuclear factor-kappa B (NF-kB) signaling pathway (AID 651749; active means well fitted activation curve with a large enough effect in the signal ratio; the % refers to the signal ratio; further: series mostly up to about 77 µM); settings: NF-kB-bla ME-180 cells, beta-lactamase FRET ratio, 16 h; hits give high values
Method in brief: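 NF-kB-bla ME-180 cells carrying a beta-lactamase reporter under an NF-kB response element, 2,000 cells/well, exposed to compound for 16 hr at 37C; FRET-based beta-lactamase fluorescence read-out of pathway activation.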

[5] = qHTS assay for small molecule disruptors of the mitochondrial membrane potential - 1 hr assay (AID 651754; calls by dose curve; further: potency means the concentration at half of the fitted maximal effect; nearly all actives have a fitted effect of over 35% in size)
Method in brief: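 HepG2, 2,000 cells/well, overnight attachment; cpd or DMSO 1 hr, 37C/5% CO2; Mito-MPS dye 30 min, 37C; fluorescence monomer (490/535) and aggregate (540/590).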

[6] = qHTS assay for small molecule disruptors of the mitochondrial membrane potential - 5 hr assay (AID 651755; calls by dose curve; further: potency means the concentration at half of the fitted maximal effect; nearly all actives have a fitted effect of over 40% in size); settings: JC-1-type ratio dye
Method in brief: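 HepG2 cells (2,000/well), attached overnight, exposed to compound 5 hr at 37C, then Mito-MPS dye 30 min. Fluorescence read for monomers (490/535 nm) and aggregates (540/590 nm).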

[7] = target: Peroxisome proliferator-activated receptor alpha (Homo sapiens) (UniProt Q07869); assay: qHTS assay for small molecule agonists of the peroxisome proliferator-activated receptor alpha (PPARalpha) signaling pathway (AID 651778); settings: PathHunter PPARalpha complementation, chemiluminescence, 6 h; hits give high values
Peroxisome proliferator-activated receptor alpha (Homo sapiens), sequence (Q07869 whole entry, looked up, the tested form may be a part): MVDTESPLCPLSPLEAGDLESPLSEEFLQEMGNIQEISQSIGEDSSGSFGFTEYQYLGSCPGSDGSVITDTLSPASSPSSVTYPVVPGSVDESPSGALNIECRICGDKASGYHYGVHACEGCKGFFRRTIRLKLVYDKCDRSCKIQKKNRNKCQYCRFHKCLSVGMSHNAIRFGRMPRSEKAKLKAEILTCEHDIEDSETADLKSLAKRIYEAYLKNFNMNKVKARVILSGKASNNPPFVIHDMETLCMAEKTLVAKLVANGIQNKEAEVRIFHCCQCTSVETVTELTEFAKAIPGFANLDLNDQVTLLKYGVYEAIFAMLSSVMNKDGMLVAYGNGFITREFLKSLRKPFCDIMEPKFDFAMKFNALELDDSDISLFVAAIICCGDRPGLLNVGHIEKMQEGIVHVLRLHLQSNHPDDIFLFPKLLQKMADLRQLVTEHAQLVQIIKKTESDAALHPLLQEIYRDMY
Method in brief: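 Enzyme-fragment complementation assay in which ligand-bound PPARalpha translocates and forms an active enzyme that generates chemiluminescence. Cells were plated overnight, exposed to compound for 6 hr at 37 C, and then given detection reagent for 60 min at room temperature.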

[8] = target: Nuclear receptor ROR-gamma (Homo sapiens) (UniProt P51449); assay: qHTS assay for small molecule antagonists of the retinoid-related orphan receptor gamma (ROR-gamma) signaling pathway (AID 651802);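 further: luciferase reporter luminescence driven by ROR response element; series mostly up to about 92 µM; nearly all actives have a fitted effect of over 60% in size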
Nuclear receptor ROR-gamma (Homo sapiens), sequence (P51449 whole entry, looked up): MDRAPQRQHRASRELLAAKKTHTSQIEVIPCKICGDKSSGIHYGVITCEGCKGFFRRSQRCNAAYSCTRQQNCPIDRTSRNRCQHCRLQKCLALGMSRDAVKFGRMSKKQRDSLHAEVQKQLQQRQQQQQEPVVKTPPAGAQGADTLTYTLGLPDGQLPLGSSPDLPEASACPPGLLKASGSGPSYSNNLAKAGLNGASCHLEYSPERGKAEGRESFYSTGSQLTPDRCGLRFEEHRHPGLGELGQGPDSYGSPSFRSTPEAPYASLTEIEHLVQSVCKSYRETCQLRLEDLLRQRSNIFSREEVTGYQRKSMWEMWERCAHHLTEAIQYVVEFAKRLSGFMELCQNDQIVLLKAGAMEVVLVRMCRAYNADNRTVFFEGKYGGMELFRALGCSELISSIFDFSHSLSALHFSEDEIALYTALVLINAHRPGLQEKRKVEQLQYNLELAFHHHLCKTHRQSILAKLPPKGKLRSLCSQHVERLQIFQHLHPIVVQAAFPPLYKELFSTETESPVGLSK
Method in brief: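 CHO, TET-inducible ROR + RORE-LUC reporter, 1536-well qHTS. Compound pinned, doxycycline added, 16hr 37C/5% CO2. ONE-Glo, 30 min RT, luminescence; signal drop scored as antagonism.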

[9] = qHTS assay for small molecule agonists of the antioxidant response element (ARE) signaling pathway measured by Nrf2-dependant transcriptional activity - cell viability counter screen (AID 720653; active means well fitted curve in the direction sought with a large enough effect in the repeat runs; an effect the other way counts as inactive or inconclusive); settings: ARE-bla HepG2 viability, CellTiter-Glo ATP luminescence, 16 h; hits give low values
Method in brief: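 ARE-bla HepG2 cells treated with compounds for 16 h at 37C; this counter screen measures viability as intracellular ATP by CellTiter-Glo luminescence after 30 min at room temperature.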

[10] = qHTS assay for cell viability of the p53RE-bla HCT-116 cell line (AID 743292); further: nearly all actives have a fitted effect of over 55% in size
Method in brief: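 In this qHTS counter-screen, metabolically competent p53RE-bla HCT-116 cells were counted via their ATP content. Compounds were applied for 16 h at 37 C and luciferase-coupled luminescence was measured.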

[11] = NS1 protein of Zika virus - qHTS assay to identify small molecule inhibitors in human HEK 293 cells (AID 1347053); further: nearly all actives have a fitted effect of over 55% in size; further: potency means the concentration at half of the fitted maximal effect
Method in brief: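 HEK 293 cells pretreated with compound for 1 h, then infected with ZIKV MR766 (MOI 0.5) for 24 h at 37 C. NS1 detected by TR-FRET with two anti-NS1 antibodies; normalized to uninfected (0%) and infected (100%) wells.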

[12] = target: Tumor necrosis factor (Homo sapiens) (UniProt P01375); assay: qHTS assay to identify small molecules that stimulate Tumor Necrosis Factor-alpha (TNF-alpha) secretion (AID 651757; active means well fitted curve in the direction sought with a large enough effect in the signal ratio; the % refers to the signal ratio)
Tumor necrosis factor (Homo sapiens), sequence (P01375 whole entry, looked up): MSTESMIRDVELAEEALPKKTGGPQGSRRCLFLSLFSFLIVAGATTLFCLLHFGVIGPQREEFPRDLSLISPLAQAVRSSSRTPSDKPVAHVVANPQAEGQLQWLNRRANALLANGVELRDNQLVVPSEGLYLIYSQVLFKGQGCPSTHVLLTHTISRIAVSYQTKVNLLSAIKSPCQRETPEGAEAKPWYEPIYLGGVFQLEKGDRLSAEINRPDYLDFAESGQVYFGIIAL
Method in brief: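 Read-out is HTRF, a TR-FRET sandwich of cryptate- and XL665-labeled anti-TNF-alpha antibodies detecting cytokine secreted by THP-1 cells. Cells had been incubated with test compounds at 37 C for 17 hrs beforehand.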

[13] = qHTS assay to identify small molecules that stimulate interleukin-8 (IL-8) secretion (AID 651758; active means well fitted activation curve with a large enough effect in the signal ratio; the % refers to the signal ratio)
Method in brief: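 THP-1 cells (2000/well) exposed to compound 16 h at 37 C; secreted IL-8 then detected by HTRF with cryptate- and XL665-labelled anti-IL-8 antibody pair after 1-3 h at room temperature.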

[14] = qHTS assay for environmental chemicals that activate the Aryl hydrocarbon Receptor (AhR) signaling pathway (AID 651777); settings: 1A2-DRE human hepatoma cells, luciferase, 24 h; activation: hits give high values; further: potency means the concentration at half of the fitted maximal effect; nearly all actives have a fitted effect of over 15% in size
Method in brief: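 Induction of CYP1A2 transcription through AhR is detected by luciferase in 1A2-DRE hepatoma cells. Compounds or DMSO act for 24 hr at 37 C before a 30 min One-Glo step at room temperature.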

[15] = qHTS assay for small molecule antagonists of the retinoid-related orphan receptor gamma (ROR-gamma) signaling pathway - cell viability counter screen (AID 720652; active means well fitted curve in the direction sought with a large enough effect in the repeat runs; an effect the other way counts as inactive or inconclusive;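 further: series mostly up to about 92 µM; compound exposure lasted 16 hr before ATP read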)
Method in brief: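 Luminescence from CellTiter-Glo after 30 min at room temperature reported cellular ATP as the cytotoxicity measure. Cells were the CHO reporter line with doxycycline-induced ROR-gamma expression, exposed to compound for 16 hr at 37 C.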

[16] = qHTS Assay for Identifying Gametocytocidal Compounds (AID 743244); further: potency means the concentration at half of the fitted maximal effect; settings: P. falciparum 3D7 stage III-V gametocytes, alamarBlue, 72 h; max response: hits give low values
Method in brief: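 Fluorescence at Ex 525/Em 598 nm, recorded 24 h after alamarBlue addition, reports residual metabolic activity of 3D7 gametocytes (stages III–V) following 72 h compound exposure at 37 °C, 5% CO2.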

[17] = qHTS assay for cell viability of HEK293 cells (AID 743288); settings: ATP luminescence (CellTiter-Glo), 18 h, hits give low values; further: nearly all actives have a fitted effect of over 50% in size
Method in brief: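 Total intracellular ATP, measured with a luciferase-coupled reagent, indicates the number of viable HEK293 cells. Exposure to test chemicals lasts 18 h at 37 C in 1,536-well format at 2,000 cells/well.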

Q: With CO[C@H]1/C=C/C=C/C=C/C[C@H](OC(=O)[C@@H](C)NC(=O)C2CCCCC2)[C@H](C)[C@@H](O)/C(C)=C/CCc2cc(O)cc(c2)NC(=O)C1 as the compound, how does the Potency [1] read?
A: Its Potency is “inactive”.

Q: With CCCCc1ccc(C(=O)Nc2cc(-c3ccc(Cl)cc3)nn2-c2ccc(Cl)cc2)cc1 as the compound, how does the Potency [1] read?
A: Its Potency is “inactive”.

Q: For CCCN1CCC(c2cccc(S(C)(=O)=O)c2)CC1, which Potency [1] is on record?
A: Its Potency is “inactive”.

Q: Which Potency [1] does the source give for C=C1CCCC2(C)CC3(OC)OC(=O)C(C)=C3CC12 (stereo not drawn) here?
A: The Potency was “inactive”.

Q: With O=C(N/N=C/c1ccc(O)c(O)c1)c1cc2ccccc2cc1O as the compound, how does the Potency [1] read?
A: Its Potency is “inactive”.

Q: With CC(=O)O[C@@H]1c2c(C)coc2C(=O)[C@@]23O[C@@H]2CC[C@H](C)[C@@]13C as the compound, how does the Potency [1] read?
A: The Potency was “inactive”.

Q: For CC(C)c1c2cc(-c3ccnc(NC4CCC(NC5CCOCC5)CC4)n3)ccc2nn1C (stereo not drawn), which Potency [1] is on record?
A: The Potency was 1.84 µM (active).

Q: For C/C=C/C1=CC2=C(CO1)C(=O)C(C)(O)C(OC(=O)c1c(C)cc(OC)cc1O)C2 (stereo not drawn), which Potency [1] is on record?
A: Its Potency is “inactive”.

Q: With CC1=CC(=O)CC(C)(C)[C@@]1(O)CC[C@@H](C)O[C@@H]1O[C@H](CO)[C@@H](O)[C@H](O)[C@H]1O as the compound, how does the Potency [1] read?
A: Its Potency is “inactive”.

Q: Which Potency [1] does the source give for CC[C@H]1OC(=O)[C@](C)(F)C(=O)[C@H](C)[C@@H](O[C@@H]2O[C@H](C)C[C@H](N(C)C)[C@H]2O)[C@](C)(OC)C[C@@H](C)C(=O)[C@@H](C)[C@H]2N(CCCCn3cc(-c4cccc(N)c4)nn3)C(=O)O[C@]12C here?
A: Its Potency is “inactive”.

Q: For Cc1nc2sc(C(=O)NCc3ccncc3)c(N)c2c(C)c1Cl, which Potency [1] is on record?
A: Its Potency is “inactive”.

Q: With NC1CCCCN(c2c(F)cc3c(=O)c(C(=O)O)cn(C4CC4)c3c2Cl)C1 (stereo not drawn) as the compound, how does the Potency [1] read?
A: Its Potency is “inactive”.

Q: Which Potency [1] does the source give for COC1C(CO)OC(n2cnc3c(=O)[nH]cnc32)C1O (stereo not drawn) here?
A: The Potency was “inactive”.

Q: With CC(C)C(C#N)O[C@@H]1O[C@H](CO[C@@H]2O[C@@H](C)[C@H](O)[C@@H](O)[C@H]2O)[C@@H](O)[C@H](O)[C@H]1O (stereo partly drawn) as the compound, how does the Potency [1] read?
A: The Potency was “inactive”.

Q: For COc1cc(O)cc(C)c1C(=O)OC1C(CO)OC(OC2C(O)C(O)C(O)C(O)C2O)C(O)C1O (stereo not drawn), which Potency [1] is on record?
A: The Potency was “inactive”.

Q: With CCC1=CC2CN(C1)Cc1c([nH]c3ccccc13)[C@@](C(=O)OC)(c1cc3c(cc1OC)N(C)[C@H]1[C@@](O)(C(=O)OC)[C@H](OC(C)=O)[C@]4(CC)C=CCN5CC[C@]31[C@@H]54)C2 (stereo partly drawn) as the compound, how does the Potency [1] read?
A: The Potency was 7.09 µM (active).

Q: With COc1c(/C=C/C(C)(C)O)ccc2c1C(=O)OCc1cc(C)cc(O)c1O2 as the compound, how does the Potency [1] read?
A: The Potency was “inactive”.

Q: With COc1ccc(-c2ccc(-c3cn(C(=O)N4CCCCC4c4ccccc4)nn3)cc2)cc1 (stereo not drawn) as the compound, how does the Potency [1] read?
A: The Potency was “inactive”.

Q: For C[C@@H]1CC[C@]2(C(=O)O)CC[C@]3(C)C(=CCC4[C@@]5(C)C[C@@H](O)[C@H](O)[C@@](C)(CO)C5CC[C@]43C)C2[C@]1(C)O (stereo partly drawn), which Potency [1] is on record?
A: Its Potency is “inactive”.

Q: Which Potency [1] does the source give for C/C(=C/CO)CC[C@@H]1[C@@](C)(O)CCC2C(C)(C)CCC[C@]21C (stereo partly drawn) here?
A: Its Potency is “inactive”.

Q: For Cc1[nH]nc(C(F)(F)F)c1Cc1sc2c(c1C(=O)N1C[C@](C)(O)CO1)c(=O)n(C)c(=O)n2C(C)C, which Potency [1] is on record?
A: The Potency was “inactive”.

Q: With Cc1c(C(=O)N2CCOc3ccc(-c4ccc(N)nc4)cc3C2)ccc(S(C)(=O)=O)c1F as the compound, how does the Potency [1] read?
A: Its Potency is 10.3 µM (active).

Q: Which Potency [1] does the source give for C=C1C(=O)O[C@H]2[C@H]1CC/C(C)=C/CC[C@@]1(C)O[C@@H]21 here?
A: The Potency was “inactive”.

Q: With O=C(O)c1ccc(CN2CCC(CN[C@@H]3C[C@H]3c3ccccc3)CC2)cc1 as the compound, how does the Potency [1] read?
A: The Potency was “inactive”.

Q: With Cc1cc(Nc2ncc3cc(-c4c(Cl)cccc4Cl)c(=O)n(C)c3n2)ccc1F as the compound, how does the Potency [1] read?
A: The Potency was 1.3 µM (active).

Q: With COC(=O)c1c(C)cc(OC(=O)c2c(C)cc(OC)cc2OC)cc1O[C@@H]1O[C@H](CO)[C@@H](O)[C@H](O)[C@H]1O as the compound, how does the Potency [1] read?
A: Its Potency is “inactive”.

Q: Which results are given for Nc1ccccc1N?
A: Potency [2]: 18.8 µM (active); activation [3]: 9.56%; activation [4]: -0.857%; Potency [5]: 3.76 µM (active); Potency [6]: 5.96 µM (active); max response [7]: -5.51%; outcome [8]: inactive; max response [9]: 1.96%; outcome [10]: inactive; Potency [1]: inactive; Potency [11]: inactive

Q: Which Potency [2] does the source give for Cc1ccc(N)cc1O here?
A: Its Potency is 42.2 µM (active).

Q: And the activation [3]?
A: Its activation is 1.03%.

Q: And the Potency [5]?
A: The Potency was 23.7 µM (active).

Q: What about the outcome [12] of the same compound?
A: Its outcome is “inactive”.

Q: And the outcome [13]?
A: Its outcome is “inactive”.

Q: What about the Potency [14] of the same compound?
A: Its Potency is 44.7 µM (active).

Q: What about the max response [7] of the same compound?
A: Its max response is -3.15%.

Q: And the outcome [8]?
A: Its outcome is “inactive”.

Q: What about the outcome [15] of the same compound?
A: Its outcome is “inactive”.

Q: What about the max response [9] of the same compound?
A: The max response was -11.4%.

Q: And the Potency [16]?
A: The Potency was 31.6 µM (active).

Q: And the max response [17]?
A: The max response was 3.99%.

Q: What about the outcome [10] of the same compound?
A: Its outcome is “inactive”.

Q: What about the Potency [1] of the same compound?
A: The Potency was “inactive”.

Q: And the Potency [11]?
A: The Potency was 31.6 µM (active).

Q: With Cc1cc(C)cc(C(=O)NOCCCCCC(=O)NO)c1 as the compound, how does the Potency [1] read?
A: The Potency was 1.3 µM (active).
